Sampled rows, rich in hits. Any-hit rate of the full collection: about 4.8%.
ALR H2O2 inh = inhibitors of human ALR sulfhydryl oxidase, primary screen, biochemical, H2O2 detection, HRP-luminol luminescence, single point | FAD-linked sulfhydryl oxidase ALR (Homo sapiens), P55789 | purified ALR, DTT oxidation | inhibition, % (test concentration not listed) | actives 3.8% (n = 290,000);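 active means mean replicate inhibition above about 79%, with every replicate also reaching it, limit read from the data; inconclusive means only one of the two criteria met; inactive means mean below limit and not every replicate reaching it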
Target sequence (P55789 whole entry, looked up): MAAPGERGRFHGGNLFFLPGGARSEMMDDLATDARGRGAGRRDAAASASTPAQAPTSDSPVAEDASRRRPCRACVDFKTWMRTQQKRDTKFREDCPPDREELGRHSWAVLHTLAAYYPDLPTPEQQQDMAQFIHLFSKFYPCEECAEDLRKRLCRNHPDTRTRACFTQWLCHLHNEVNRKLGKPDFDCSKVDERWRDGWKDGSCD
SUMO Mot1 rescue = yeast Mot1-301 growth rescue at high temperature, primary screen, SUMOylation pathway inhibitor project, S. cerevisiae, ATP luminescence, 38.5C | actives 1% (n = 320,000) | S. cerevisiae Mot1-301 growth rescue; percent above DMSO median, 100 means doubled | growth rescue, % at 18.8 µM | AID 2716, 2010;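 active means every valid replicate shows activation above 250% relative to neutral control wells; inactive means the rest, any valid replicate at or below 250%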
HIF act = HIF pathway transcriptional activators, primary screen, cell-based, U2OS HRE-luciferase, luminescence; U2OS HRE-luciferase reporter; normalized: DMSO 0%, desferrioxamine 100%; activation, % at 7.5 µM (by protocol); actives 0.32% (n = 300,000);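 active means mean activation of at least 10% of the iron chelator positive control signal, with at least half of replicates also reaching 10%; inconclusive means mean and replicate majority disagree about reaching 10%; inactive means mean and most replicates under 10%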
AI-2 QS mod = Vibrio harveyi AI-2 quorum sensing modulators, primary screen, JMH597 strain, luminescence/OD600 ratio. Vibrio harveyi JMH597 AI-2 luminescence/OD600 ratio, 9 h; hits give low values; strain lacks LuxN and CqsS sensors; 0 = neutral-control median. activity change, % at 7.5 µM. actives 0.4% (n = 300,000); in the data active means activity change below about -75%, passing the limit was not always enough; inconclusive means no clear call, values can overlap the other calls;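 further: luminescence divided by OD600 gain over 9 h not by final OD600 alone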
Large screens that a line does not name were inactive.

Cc1ccc(-c2nc3ncccn3c2Nc2ccccc2C)o1	ALR H2O2 inh 98.1
CCCC(=O)Nc1ccc(NC(=O)Cc2ccccc2)cn1	ALR H2O2 inh 99
COc1cc(/C=N/NC(=O)c2ccc(NS(=O)(=O)c3cccs3)cc2)cc(OC)c1O	ALR H2O2 inh 98 (no result: HIF act, AI-2 QS mod)
COc1c(/C=N/Nc2ccc(C(=O)O)cc2)c(CCN(C)C(C)=O)cc2c1OCO2	ALR H2O2 inh 96.7
CCOC(=O)N/N=C/c1ccc(F)cc1	none
CCOC(=O)c1cc2sc(C)cc2n1CC(=O)Nc1cccc(C)c1C	none
CCC(=O)N1CCN=C1SCc1ccc(Cl)cc1	ALR H2O2 inh 98
CSC1=NCCN1C(=O)Cc1ccc(F)cc1	none
NC(=O)C1CCN(c2oc(/C=C/c3ccccc3)nc2S(=O)(=O)c2ccccc2)CC1	none
CN(CC(=O)Nc1ccccc1Cl)C(=O)CSc1nc2ccccc2s1	ALR H2O2 inh 85
Cc1cccc(-c2oc3ccc(-c4ccc5c(c4)OCO5)cc3c2C(=O)OCc2ccc(O)cc2)c1	none (no result: ALR H2O2 inh)
COc1ccc(Cl)cc1NC(=O)CN(C)C(=O)c1ccc(COc2ccccc2)cc1	none
COc1ccccc1N1CCN(C(=O)CCS(=O)(=O)c2ccc3c(c2)oc(=O)n3C)CC1	ALR H2O2 inh 88
CC(C)(C)c1ccc(CNC(=O)c2ccc3c(c2)NC(=O)CO3)cc1	SUMO Mot1 rescue 331
CCN(CC)c1ccc(NC(=O)COC(=O)C23CCC(=O)N2c2ccccc2S3)cc1 (stereo unspecified)	ALR H2O2 inh 96.8
Cc1ccc2nc(-c3ccccc3)cc(C(=O)N3CCN(S(=O)(=O)c4c(C)noc4C)CC3)c2c1	none (no result: HIF act, AI-2 QS mod)
O=C(NCc1ccco1)c1ccccc1SCC(=O)N1CCCC1	none (no result: HIF act, AI-2 QS mod)
Cc1ccc(S(=O)(=O)N2CCOCC2)cc1C(=O)NC1CCSc2ccccc21 (stereo unspecified)	none
COc1cc(CC2COC(c3ccc(O)c(OC)c3)C2COC(C)=O)ccc1O (stereo unspecified)	ALR H2O2 inh 82.1 (no result: HIF act, AI-2 QS mod)
COc1ccc(NCc2nnc(-c3ccccc3)o2)cc1	none
O=C(COC(=O)CNC(=O)C1CCCCC1)NCc1ccc(Cl)cc1	none (no result: HIF act, AI-2 QS mod)
CSc1nnc(-c2ccc(S(=O)(=O)N3CCOCC3)cc2)n1CC1CCCO1 (stereo unspecified)	SUMO Mot1 rescue 333.4
Oc1cc(O)cc(-c2cc3ccc(O)cc3o2)c1	ALR H2O2 inh 99
CC(=O)N1CCN(c2ccc(NCc3cccc4ccccc34)cc2)CC1	ALR H2O2 inh 99 (no result: AI-2 QS mod)
c1ccc(Cn2c[n+](Cc3ccccc3)c3ccccc32)cc1	none
CCn1c(C)nnc1SCC(=O)Nc1cccc(C(F)(F)F)c1	none
COc1cc(/C=C2\C(=O)ON=C2c2ccccc2)cc(Br)c1O	none (no result: ALR H2O2 inh)
Cc1ccc(CNC(=O)CNS(=O)(=O)c2ccc3nc(C)sc3c2)cc1	none
CCS(=O)(=O)N1CCC(C(=O)NCc2ccco2)CC1	none
O=C(Nc1cccc(S(=O)(=O)N2CCCC2)c1)c1ccc(Cl)nc1	none (no result: HIF act, AI-2 QS mod)
Clc1ccc(-n2nnnc2Sc2ncnc3sccc23)cc1	SUMO Mot1 rescue 577.9
CCOc1ccc(NC(=O)CSc2nnc(CNC(=O)c3cccs3)o2)cc1	none
CCOC(=O)C1=C(COC(=O)C2CC(=O)N(c3ccc(C)cc3)C2)NC(=O)NC1C (stereo unspecified)	none
CC(Nc1ccc(Cl)cc1)c1cc(Cl)ccc1O (stereo unspecified)	ALR H2O2 inh 99.1
Cn1cccc1C(=O)OCc1ccc(C(C)(C)C)cc1	none
O=C(NNCc1ccc(O)cc1)c1ccccc1Cl	ALR H2O2 inh 99
O=C(CN1CCN(C(=O)c2ccc(-c3nc4ccccc4s3)o2)CC1)Nc1ccc(F)cc1	none (no result: HIF act, AI-2 QS mod)
Cc1ccccc1NC(=S)NC(=O)C1CCCCC1	none
COc1ccccc1NC(=O)c1ccccc1C(=O)N(C)Cc1ccccc1	none (no result: HIF act, AI-2 QS mod)
COc1ccc(/C=C/C(=O)NCCSCc2ccco2)cc1OC	HIF act 57.2 (no result: ALR H2O2 inh)
CS(=O)(=O)c1ccc(Sc2nc3ccccc3s2)c([N+](=O)[O-])c1	none
Cc1ccc2c(c1)[C@H]1[C@H](CO2)[C@H](c2ccccc2)[C@]2(C)C(=O)Nc3ccc(Cl)cc3C(=O)N12	none (no result: HIF act, AI-2 QS mod)
Cc1cc(N2C(=O)C(O)=C(C(=O)c3cc4ccccc4o3)C2c2ccc(OC(C)C)cc2)no1 (stereo unspecified)	ALR H2O2 inh 95.7
CC1CC(C)CN(C(=O)c2nn(C)c3c2CS(=O)(=O)c2ccccc2-3)C1 (stereo unspecified)	none
Cc1ccc(NC(=S)Nc2cccc(-c3n[nH]c(=S)o3)c2)cc1	ALR H2O2 inh 88.9
O=C(CSc1nc2ccccc2[nH]1)Nc1ccc2c(c1)OCCO2	ALR H2O2 inh 99
Cc1ccc(NCc2nnc(SCC(N)=O)n2CC2CCCO2)c(C)c1 (stereo unspecified)	ALR H2O2 inh 89 (no result: SUMO Mot1 rescue)
COc1ccc(NC(=O)CSc2nc(N)c(C(=O)Nc3ccc(N(C)C)cc3)s2)cc1	ALR H2O2 inh 99
Nc1ccc(S(=O)(=O)NNC(=O)C(=O)NNc2ccccn2)cc1	ALR H2O2 inh 99
C/C(=N\Nc1nc2ccccc2[nH]1)c1ccc2c(c1)OCO2	ALR H2O2 inh 100
CCC1=NN2C(=N)/C(=C\c3ccc(OCCOc4ccccc4OC)cc3)C(=O)N=C2S1	none
CC1CCc2nc(/C(C#N)=C/c3ccncc3)sc2C1 (stereo unspecified)	ALR H2O2 inh 98
CCOC(=O)c1c(S(=O)(=O)N(C)C2CCCCC2)c(C)n(C)c1C	none
Cc1ccc(C(=O)N/C(=C\c2cccc([N+](=O)[O-])c2)C(=O)NC(Cc2ccccc2)C(=O)O)cc1 (stereo unspecified)	none
O=C(CC1C(=O)NCCN1Cc1c(F)cccc1Cl)NCCCN1CCCC1=O (stereo unspecified)	none
COc1cc(NC(=O)c2ccc3c(SCC(=O)O)c4c(nc3c2)CCCC4)cc(OC)c1OC	ALR H2O2 inh 97 (no result: SUMO Mot1 rescue)
N#Cc1c(-c2cccc(Cl)c2)[nH]c(=S)[nH]c1=O	ALR H2O2 inh 80
CCOC(=O)c1sc2nc(C)nc(SC(C)C(=O)NC3CC3)c2c1C (stereo unspecified)	none (no result: HIF act, AI-2 QS mod)
Nc1c(C(=O)N2CCOCC2)sc(=S)n1-c1ccccc1	ALR H2O2 inh 92.6
CCN1C(=O)/C(=C/C=C2/CCCN2C)OC1=S	ALR H2O2 inh 98
Cc1c(O)ccc(/C=N/Nc2ncccc2[N+](=O)[O-])c1O	none
O=C(N/C(=C\c1cccc([N+](=O)[O-])c1)C(=O)N1CCOCC1)c1cccc(Br)c1	none

High-throughput results (PubChem BioAssay)
